Laboratory results reported in ChEMBL document CHEMBL3988442, “University of Dundee, Small-Polar-MMV Screening Library” (2021).
The campaign covered roughly 69,000 compounds. About 950 (1.4%) showed an effect of 50% or more. Shown is part of a subset that was picked to be rich in strong results.

What follows are compounds tested on Mycobacterium tuberculosis (assay: Cornell M. t heat shock assay; note: in the data most compounds retested in dose-response had high values).
Type: functional, organism-based
Set-up: dose or concentration left out as unconfirmed

| SMILES | Percent Effect |
| --- | --- |
| Cc1ccc(CN2CCC[C@@H]3CN(C(=O)c4ccco4)C[C@@H]32)s1.O=C(O)C(F)(F)F | -26.86% |
| CN(C)C(=O)CO[C@H]1CN(Cc2ccsc2)[C@@H]2COC[C@H]12.O=C(O)C(F)(F)F | 37.89% |
| CN(C(=O)C1CCOCC1)[C@@H]1CCC[C@@H](N2CCOCC2)[C@@H]1O | -10.17% |
| CC(C)[C@H](N)C(=O)N1CCCC(C2=Nc3ccccc3S(=O)(=O)N2)C1.Cl (stereo partly drawn) | 13.38% |
| CC(C)OCCCN(Cc1ccncc1)Cc1cc(F)ccc1F.Cl | -8.981% |
| CS(=O)(=O)NC1CCN(C(=O)c2cc3ccccc3s2)C1 (stereo not drawn) | 0.7353% |
| CS(=O)(=O)N1C[C@H]2C[C@H](C(=O)N3CCOCC3)[C@@H](C1)O2 | 9.276% |
| Cc1cc(N2CCN(Cc3cn(C)nc3C)CC2)cc(C2CCCN2)n1.Cl (stereo not drawn) | -11.47% |
| CN1CCCC(c2n[nH]c3ncccc23)C1 (stereo not drawn) | -10.45% |
| Cc1nsc(NCCNS(=O)(=O)c2ccccc2)n1 | -4.682% |
| Cc1c(NCc2cccc(C#N)c2)cccc1S(=O)(=O)NC1CC1 | 50.22% |
| CCOC(=O)CSc1nnc([C@@H](N)C(C)CC)o1.Cl (stereo partly drawn) | -17.57% |
| Cc1cnn(CC2CN(Cc3nc4ccccc4c(=O)[nH]3)CCO2)c1 (stereo not drawn) | 8.669% |
| CN(C)CCN1CCCC12CCN(C(=O)c1ccco1)CC2.O=C(O)C(F)(F)F.O=C(O)C(F)(F)F | -2.887% |
| O=C1CCCN1CCN1CCCC(c2ccn[nH]2)C1 (stereo not drawn) | 4.433% |
| O=C(CCN1CCN(c2ccc3nncn3n2)CC1)NC1CCCC1 | -7.134% |
| Cl.O=C(NC1CCCC1)C1(Cc2cc(C3CCOC3)no2)CCNCC1 (stereo not drawn) | 5.68% |
| COc1ccc(-c2nc(CN3CCc4c(ncn4C)C3)cs2)cc1 | 174% |
| CN(C)[C@@H]1CN(Cc2cnn(C)c2)[C@@H]2COC[C@H]12.O=C(O)C(F)(F)F.O=C(O)C(F)(F)F.O=C(O)C(F)(F)F | -14.51% |
| CC(C)C(=O)N1CC[C@@H]2[C@H](CC1)N(Cc1cccnc1)CCS2(=O)=O.O=C(O)C(F)(F)F.O=C(O)C(F)(F)F | -30.61% |
| COc1ccc(OC)c(CN(Cc2ccco2)Cc2[nH]cnc2C)c1.O=C(O)CC(O)(CC(=O)O)C(=O)O | -22.22% |
| Nc1ncc2c(n1)CN(C1CCCC1)C2=O | 101.8% |
| CNc1nc(C2CCCN2)nc2c1CCN(S(=O)(=O)C1CCCCC1)C2.Cl (stereo not drawn) | 12.62% |
| CN(C)C[C@@H]1CN(C2CCN(c3ccccc3Cl)CC2)C[C@@H]1CO | -0.06241% |
| Cc1cc(CNc2nccc(N)n2)c2[nH]c(C)c(C)c2c1 | 6.431% |
| CN(C)c1ncnc2c1CCN(CC1CCCC1)CC2.O=C(O)C(F)(F)F | 2.211% |
| O=C(Nc1ccccn1)c1csc(NC2CCCC2)n1 | 105.9% |

| SMILES | Percent Effect |
| --- | --- |
| COCCn1cc(C(=O)N2CCCC2c2cccc(F)c2)ccc1=O (stereo not drawn) | -4.621% |
| COCC(=O)NCc1cc(=O)n2c(n1)CN(C)CCC2.O=C(O)C(F)(F)F | 2.895% |
| O=C1c2cnc(N3CCCC3)nc2CN1C1CCS(=O)(=O)C1 (stereo not drawn) | 9.039% |
| O=C(O)C(=O)O.c1coc(CN2CCC(c3ccc4c(c3)OCO4)CC2)c1 | 5.355% |
| c1cc(-c2nc3c(c(NCCn4ccnn4)n2)CCNCC3)ccn1 | -28.7% |
| CC(C)n1c(C2CCCN(CC(=O)NC3CC3)C2)nc2ccccc21 (stereo not drawn) | -32.24% |
| Cn1cc(CN2CCCC23CCN(Cc2nccn2C)CC3)cn1.O=C(O)C(F)(F)F.O=C(O)C(F)(F)F | -17.58% |
| CN(Cc1ccco1)[C@@H]1CN(Cc2ccco2)[C@@H]2CCCO[C@H]12.O=C(O)C(F)(F)F.O=C(O)C(F)(F)F | 13.61% |
| CN(Cc1cccnc1)[C@@H]1CN(C(=O)CC2CC2)[C@@H]2CCCO[C@H]12.O=C(O)C(F)(F)F.O=C(O)C(F)(F)F | -21.3% |
| CC(C)c1noc(CS(=O)(=O)Cc2nc(C(C)C)no2)n1 | -44.125% |
| O=C(O)C(F)(F)F.O=C(O)C(F)(F)F.c1cncc(COCc2nnn3c2CN(Cc2ccsc2)CC3)c1 | -26.71% |
| CCC(=O)N1CCC2(CC1)C(=O)N(Cc1cccnc1)CCN2C.O=C(O)C(F)(F)F.O=C(O)C(F)(F)F | -1.837% |
| Cc1c(Cl)cccc1S(=O)(=O)N1C[C@@H]2CC[C@H](C1)N(C)C2=O | -18.96% |
| Cn1cncc1C(=O)N1CCOC2(COCCN(CC3CC3)C2)C1.O=C(O)C(F)(F)F (stereo not drawn) | 41.2% |
| CCc1c(C)nc(SCc2ccccn2)[nH]c1=O | 33.29% |
| CS(=O)(=O)N1CCN(C(=O)CCC2CCCO2)CC1 (stereo not drawn) | 9.25% |
| O=C(NCCc1ccco1)Nc1cc(C(F)(F)F)c[nH]c1=O | 9.339% |
| COc1ccccc1CN1CC(O)CN(C(=O)OCC(C)C)CC1=O (stereo not drawn) | 1.526% |
| c1cnnc(NCC2CN(CCN3CCCCC3)CCO2)c1 (stereo not drawn) | 4.077% |
| CN(C)C(C)(C)CNC(=O)C(C)(C)c1ccccc1F | 97.79% |
| CC(C)c1noc(CS(=O)(=O)CC(=O)NCCOc2ccccc2)n1 | 41.58% |
| CN(C)C(C(=O)Nc1nccs1)c1c(F)cccc1Cl (stereo not drawn) | 71.6% |
| c1ccc(-c2cc(CN3C[C@@H]4CC[C@H](C3)N(CC3CC3)C4)on2)cc1 | 99.84% |
| Cc1ccc2nc(CN(C)Cc3[nH]nc4c3CCC4)[nH]c2c1C | 98.38% |
| Cn1nccc1C(=O)N1CCC2(CC1)COC(COc1ccccn1)C2.O=C(O)C(F)(F)F (stereo not drawn) | -4.012% |
| c1ccc2nc(N3CCOC(Cn4cccn4)C3)cnc2c1 (stereo not drawn) | -17.06% |
